Compounds without any hit were thinned out: in the full panel of roughly 79,000, 15% have a hit. Activity calls are given as the source filed them. Cut-off read from the data, not from the text of the source: active = growth inhibition above about 70%; inactive = the rest.
Columns and labels:
[1] = NCI Yeast Anticancer Drug Screen. Data for the wt2 strain (AID 169);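 note: 0% = growth of vehicle-treated yeast cultures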; conditions: S. cerevisiae wt2 strain growth inhibition, hits give high values
In short: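 This strain belongs to a panel of yeast strains with defined genetic alterations in DNA damage repair or cell cycle control. Compounds are applied, and growth inhibition is measured against vehicle-treated cultures.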

[2] = NCI Yeast Anticancer Drug Screen. Data for the mlh1 strain (AID 171);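 note: 0% = growth of vehicle-treated control cultures of the same strain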; conditions: S. cerevisiae mlh1 strain growth inhibition, hits give high values
In short: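 Growth of the mutant yeast strain after compound exposure, expressed as inhibition relative to vehicle-only controls.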

[3] = NCI Yeast Anticancer Drug Screen. Data for the sgs1 strain (AID 173);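 note: 0% = growth of vehicle-only control cultures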; conditions: S. cerevisiae sgs1 mutant, hits give high values
In short: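 Growth of a yeast strain bearing a defined genetic alteration is measured after compound treatment. Inhibition is expressed relative to vehicle-only controls.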

[4] = NCI Yeast Anticancer Drug Screen. Data for the mlh1 rad18 strain (AID 175); conditions: S. cerevisiae mlh1 rad18 strain growth inhibition, hits give high values
In short: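 Read-out is yeast growth inhibition, calculated against vehicle-only controls. The compound was applied to a strain engineered with DNA damage repair alterations.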

[5] = NCI Yeast Anticancer Drug Screen. Data for the rad18 strain (AID 177); conditions: S. cerevisiae rad18 mutant growth inhibition, hits give high values
In short: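 Growth of the mutant yeast strain after compound exposure, normalised to vehicle-only cultures.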

[6] = NCI Yeast Anticancer Drug Screen. Data for the rad52 strain (AID 147);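 note: 0% = growth of vehicle-treated control cultures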; conditions: S. cerevisiae rad52 mutant growth inhibition, hits give high values
In short: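 Compounds are applied to a genetically defined yeast strain lacking normal DNA damage repair, and inhibition of growth is expressed relative to cultures given vehicle only.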

[7] = NCI Yeast Anticancer Drug Screen. Data for the wt1 strain (AID 149);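 note: 0% = growth of vehicle-treated wt1 cultures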; conditions: S. cerevisiae wt1 strain (SPY 50644) growth inhibition, hits give high values
In short: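 The wt1 strain was treated with compounds, and growth was compared with vehicle-treated cultures to give inhibition.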

[8] = NCI Yeast Anticancer Drug Screen. Data for the rad50EPP+ strain (AID 151);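 note: 0% = growth of vehicle-treated control cultures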; conditions: S. cerevisiae rad50 mutant strain, hits give high values
In short: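 Compounds were applied to the rad50EPP+ yeast strain, which bears a defined DNA repair alteration, and growth inhibition was determined relative to vehicle-treated cultures.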

[9] = NCI Yeast Anticancer Drug Screen. Data for the mgt1 strain (AID 153); conditions: S. cerevisiae mgt1 mutant growth inhibition, hits give high values
In short: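 Strain: mgt1 yeast, one of a set carrying defined DNA damage repair or cell cycle control alterations. Compound-treated growth compared with vehicle.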

[10] = NCI Yeast Anticancer Drug Screen. Data for the rad50 strain (AID 155);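 note: 0% = growth of vehicle-only cultures of the same strain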; conditions: S. cerevisiae rad50 strain growth inhibition, hits give high values
In short: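 Cells are treated with compound, grown, and their growth is then scored against vehicle-only cultures of the same repair-deficient yeast strain.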

[11] = NCI Yeast Anticancer Drug Screen. Data for the mec2-1 strain (AID 157); conditions: S. cerevisiae mec2-1 strain, hits give high values
In short: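 Strain: mec2-1 (DNA repair/cell cycle alteration). Compound exposure, then growth measured; inhibition expressed relative to vehicle.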

[12] = NCI Yeast Anticancer Drug Screen. Data for the rad14 strain (AID 159);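 note: 0% = growth of vehicle-treated control cultures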; conditions: S. cerevisiae rad14 strain growth inhibition, hits give high values
In short: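 Readout: yeast growth inhibition, referenced to vehicle-only cultures. Strain bears a defined alteration in DNA damage repair.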

[13] = NCI Yeast Anticancer Drug Screen. Data for the sgs1 mgt1 strain (AID 161);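 note: 0% = growth of cultures given vehicle only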; conditions: S. cerevisiae sgs1 mgt1 strain, hits give high values
In short: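 Read-out: growth inhibition vs vehicle controls. Cells: mutant yeast strain deficient in DNA damage repair.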

[14] = NCI Yeast Anticancer Drug Screen. Data for the CLN2oe strain (AID 163);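 note: 0% = growth of vehicle-only control cultures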; conditions: S. cerevisiae CLN2oe strain, hits give high values
In short: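 Growth of a genetically modified yeast strain is measured after compound exposure and compared with cultures given vehicle alone.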

[15] = NCI Yeast Anticancer Drug Screen. Data for the cln2 rad14 strain (AID 165);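 note: 0% = growth equal to vehicle treated cultures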; conditions: S. cerevisiae cln2 rad14 strain, hits give high values
In short: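 Compounds are applied to the cln2 rad14 yeast strain, and growth is then compared with that of vehicle-treated cultures to give inhibition.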

[16] = NCI Yeast Anticancer Drug Screen. Data for the bub3 strain (AID 167); conditions: S. cerevisiae bub3 mutant strain, hits give high values
In short: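 Part of a panel of yeast mutants defective in DNA damage repair or cell cycle regulation. Each strain is grown with compound, and inhibition is calculated relative to solvent-treated cultures.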

[17] = at 5.0 µM (retest, dose inferred, filed as 0.5)
[18] = at 50.0 µM (retest, dose inferred, filed as 5.0)

Measured: growth inhibition

COc1ccc(NC(=S)N/N=C(\c2ccccc2)c2ccccn2)cc1
inactive: [1]; at 1.2 µM -4% | [1]; at 3.7 µM -4% | [1]; at 11.0 µM -3% | [1]; at 33.0 µM 53% | [2]; at 1.2 µM -4% | [2]; at 3.7 µM -4% | [2]; at 11.0 µM -2% | [2]; at 33.0 µM 60% | [3]; at 1.2 µM -5% | [3]; at 3.7 µM -4% | [3]; at 11.0 µM 0% | [3]; at 33.0 µM 52% | [4]; [17] 55% | [5]; at 1.2 µM -3% | [5]; at 3.7 µM 0% | [5]; at 11.0 µM -2% | [5]; at 33.0 µM 51%
active: [1]; at 100.0 µM 96% | [2]; at 100.0 µM 94% | [3]; at 100.0 µM 97% | [4]; [18] 90% | [4]; at 50.0 µM 83.7% | [5]; at 100.0 µM 95%

CCc1ncnc2cc(OCC3CO3)c(OC)cc12 (centres undefined)
inactive: [6]; at 1.2 µM 7% | [6]; at 3.7 µM 46% | [6]; at 11.0 µM 66% | [7]; at 1.2 µM -9% | [7]; at 3.7 µM 8% | [7]; at 11.0 µM 3% | [7]; at 33.0 µM 6% | [7]; at 100.0 µM 20% | [8]; at 1.2 µM 8% | [8]; at 3.7 µM 31% | [8]; at 11.0 µM 31% | [8]; at 33.0 µM 47% | [9]; at 1.2 µM -14% | [9]; at 3.7 µM -8% | [9]; at 11.0 µM -3% | [9]; at 33.0 µM 22% | [9]; at 100.0 µM 48% | [10]; at 1.2 µM 23% | [10]; at 3.7 µM 44% | [11]; at 1.2 µM 2% | [11]; at 3.7 µM 6% | [11]; [17] 26% | [11]; at 11.0 µM 22% | [12]; at 1.2 µM 0% | [12]; at 3.7 µM 1% | [12]; at 11.0 µM 46% | [14]; at 1.2 µM 20% | [14]; at 3.7 µM 15% | [14]; at 11.0 µM 27% | [14]; at 33.0 µM 30% | [14]; at 100.0 µM 52% | [15]; [17] 17% | [16]; at 1.2 µM 17% | [16]; at 3.7 µM -7% | [16]; [17] 10% | [16]; at 11.0 µM 2% | [16]; at 33.0 µM 12% | [16]; [18] 47% | [16]; at 50.0 µM 17.9% | [16]; at 100.0 µM 43% | [1]; at 1.2 µM -26% | [1]; at 3.7 µM -15% | [1]; at 11.0 µM -14% | [1]; at 33.0 µM 13% | [2]; at 1.2 µM -4% | [2]; at 3.7 µM -6% | [2]; at 11.0 µM 9% | [2]; at 33.0 µM 14% | [2]; at 100.0 µM 61% | [3]; at 1.2 µM 31% | [3]; at 3.7 µM 53%
active: [6]; at 33.0 µM 82% | [6]; at 100.0 µM 87% | [8]; at 100.0 µM 74% | [10]; [17] 72% | [10]; at 11.0 µM 72% | [10]; at 33.0 µM 85% | [10]; [18] 92% | [10]; at 50.0 µM 84.3% | [10]; at 100.0 µM 91% | [11]; at 33.0 µM 75% | [11]; [18] 92% | [11]; at 50.0 µM 89.4% | [11]; at 100.0 µM 91% | [12]; at 33.0 µM 85% | [12]; at 100.0 µM 94% | [13]; [17] 79% | [13]; [18] 93% | [13]; at 50.0 µM 82.7% | [15]; [18] 79% | [15]; at 50.0 µM 79.1% | [1]; at 100.0 µM 72% | [3]; at 11.0 µM 70% | [3]; at 33.0 µM 82% | [3]; at 100.0 µM 91% | [4]; [17] 90% | [4]; [18] 95% | [4]; at 50.0 µM 81.2% | [5]; at 1.2 µM 73% | [5]; at 3.7 µM 84% | [5]; at 11.0 µM 92% | [5]; at 33.0 µM 91% | [5]; at 100.0 µM 93%

Cc1cc(O)cc(O)c1N=Nc1ccc([N+](=O)[O-])cc1
active: [10]; [18] 98% | [10]; at 50.0 µM 70.3% | [11]; [18] 95% | [15]; [18] 72% | [15]; at 50.0 µM 72.7% | [4]; [18] 99%
inactive: [6]; at 1.2 µM 5% | [6]; at 3.7 µM 12% | [6]; at 11.0 µM 11% | [6]; at 33.0 µM 20% | [6]; at 100.0 µM 32% | [7]; at 1.2 µM 12% | [7]; at 3.7 µM 17% | [7]; at 11.0 µM 21% | [7]; at 33.0 µM 51% | [7]; at 100.0 µM 62% | [8]; at 1.2 µM 18% | [8]; at 3.7 µM 12% | [8]; at 11.0 µM 15% | [8]; at 33.0 µM 22% | [8]; at 100.0 µM 21% | [9]; at 1.2 µM 11% | [9]; at 3.7 µM 15% | [9]; at 11.0 µM 23% | [9]; at 33.0 µM 59% | [9]; at 100.0 µM 64% | [10]; at 1.2 µM -6% | [10]; at 3.7 µM 2% | [10]; [17] 47% | [10]; at 11.0 µM -1% | [10]; at 33.0 µM 18% | [10]; at 100.0 µM 31% | [11]; at 1.2 µM 7% | [11]; at 3.7 µM 8% | [11]; [17] 54% | [11]; at 11.0 µM 8% | [11]; at 33.0 µM 46% | [11]; at 50.0 µM 36.1% | [11]; at 100.0 µM 63% | [12]; at 1.2 µM -18% | [12]; at 3.7 µM -21% | [12]; at 11.0 µM -14% | [12]; at 33.0 µM 38% | [12]; at 100.0 µM 61% | [13]; [17] 3% | [13]; [18] 25% | [13]; at 50.0 µM 46.6% | [14]; at 1.2 µM 24% | [14]; at 3.7 µM 22% | [14]; at 11.0 µM 30% | [14]; at 33.0 µM 42% | [14]; at 100.0 µM 55% | [15]; [17] 24% | [16]; at 1.2 µM 4% | [16]; at 3.7 µM 26% | [16]; [17] 16% | [16]; at 11.0 µM 43% | [16]; at 33.0 µM 56% | [16]; [18] 49% | [16]; at 50.0 µM 43.1% | [16]; at 100.0 µM 62% | [1]; at 1.2 µM 5% | [1]; at 3.7 µM 11% | [1]; at 11.0 µM -4% | [1]; at 33.0 µM 26% | [1]; at 100.0 µM 45% | [2]; at 1.2 µM -10% | [2]; at 3.7 µM -2% | [2]; at 11.0 µM -3% | [2]; at 33.0 µM 23% | [2]; at 100.0 µM 33% | [3]; at 1.2 µM -3% | [3]; at 3.7 µM -2% | [3]; at 11.0 µM 4% | [3]; at 33.0 µM 32% | [3]; at 100.0 µM 47% | [4]; [17] 48% | [4]; at 50.0 µM 55.8% | [5]; at 1.2 µM 5% | [5]; at 3.7 µM 3% | [5]; at 11.0 µM 8% | [5]; at 33.0 µM 11% | [5]; at 100.0 µM 32%

From PubChem BioAssay (NCI)
